# Reference: PubChem BioAssay AID1220 (Sanford-Burnham Center for Chemical Genomics, 2008)
# Out of some 190,000 compounds screened, about 1,300 (0.68%) were called active. This excerpt belongs to a sample that is enriched for actives. Unmarked numbers belong to inactive results. Cut-off read from the data, not from the text of the source: active = inhibition above about 50%; inactive = the rest.
# Target: Mannose-6-phosphate isomerase (Homo sapiens) (UniProt P34949)
# Assay: MPI inhibition at elevated mannose 6-phosphate – biochemical, fluorescence intensity, high mannose 6-phosphate, primary screen (AID 1220)
# Conditions: recombinant PMI enzyme, coupled fluorescence intensity; at 20 µM; active compounds read high
# Mannose-6-phosphate isomerase (Homo sapiens), sequence (P34949 whole entry, looked up): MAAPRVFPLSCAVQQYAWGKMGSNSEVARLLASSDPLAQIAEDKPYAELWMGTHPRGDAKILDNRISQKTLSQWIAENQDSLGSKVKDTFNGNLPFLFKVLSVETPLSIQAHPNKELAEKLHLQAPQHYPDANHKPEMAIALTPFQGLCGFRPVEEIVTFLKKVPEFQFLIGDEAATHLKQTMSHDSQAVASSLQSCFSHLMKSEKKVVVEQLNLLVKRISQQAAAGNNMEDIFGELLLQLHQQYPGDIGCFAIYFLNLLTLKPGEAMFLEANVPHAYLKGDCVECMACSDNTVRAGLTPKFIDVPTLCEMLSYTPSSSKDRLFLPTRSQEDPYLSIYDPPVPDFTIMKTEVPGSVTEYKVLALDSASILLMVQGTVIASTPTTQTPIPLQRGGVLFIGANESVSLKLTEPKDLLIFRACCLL
row,Compound,inhibition
1,COc1cc2c(C#N)c(N3CCOCC3)nc(N)c2c(N)n1,22%
2,CC1CCC(C(C)C)C(OC(=O)COC(=O)c2ccc(N)cc2)C1 (configuration not stated),16.2%
3,COc1cc(N2CCCC2)c(OC)cc1/C=C1/NC(=S)NC1=O,27.9%
4,Cc1ccc2[nH]c(=O)c(CN(Cc3ccccc3Cl)C(=O)N3CCOCC3)cc2c1,8.8%
5,O=C(O)c1cccc(N2C(=O)/C(=C/c3ccc(SCc4ccc(Cl)cc4)o3)SC2=S)c1,67.9% (active)
6,CCN(CC)C(=O)NC1CC2CCCC(C1)N2Cc1ccccc1 (configuration not stated),-8.6%
7,Cc1ccc(C(=O)Oc2ccccc2N2C(=O)C3C4CCC(C4)C3C2=O)cc1 (configuration not stated),0.7%
8,C#CC(CC)(CC)NC(=O)Nc1ccccc1C(=O)OC,64.6% (active)
9,CCOC(=O)N1CCN(c2cc(N(C)CCO)c([N+](=O)[O-])c3nonc23)CC1,55.5% (active)
10,COc1ccc(CCC(=O)NNC(=S)NCc2ccc(F)cc2)cc1,1.2%
11,Cc1cc2c(C)cc(=O)oc2c2c1NCCC2,12.6%
12,CCc1nnc(NC(=O)CN2C(=O)c3ccccc3C2=O)s1,-2.7%
13,CCN1CCN(C(c2cccs2)C(C)NC(=O)NC2CCCCC2)CC1 (configuration not stated),6%
14,CCCCNC(=O)c1ccc(N2CCC3(CC2)OCCO3)c([N+](=O)[O-])c1,2.4%
15,CCCCc1cc2c(c(NC(=O)CC)n1)c(=O)oc1ccccc12,-0.5%
16,O=c1cc(Nc2ccc3c(c2)OCO3)[nH]c(=O)n1-c1ccc(Br)cc1,1.9%
17,Cc1ccc(C(=O)N/C(=C\c2cccs2)c2nc3ccccc3[nH]2)cc1,57.5% (active)
18,Cc1cccc(NC2=C/C(=N/S(=O)(=O)c3cccs3)c3ccccc3C2=O)c1,56.8% (active)
19,CC(=O)Nc1ccc(NS(=O)(=O)c2cc(C)sc2C)cc1,61.6% (active)
20,Cc1ccccc1CSCCC(=O)NCCc1ccccc1,-6.4%
21,CCC(=O)Nc1cc(Cl)ccc1C(=O)O,-13.8%

row,Compound,inhibition
1,CCOC(=O)c1c(-c2cccc([N+](=O)[O-])c2)csc1N,50.3% (active)
2,O=[N+]([O-])c1ccc(Cc2ccncc2)cc1,-1.9%
3,Cc1ccc(CNC(=O)c2cc3c(-c4ccc(Cl)cc4)nn(C)c3s2)o1,12.8%
4,Cc1cccc[n+]1C1C(c2ccccc2)C(C#N)=C(C(=C=[N-])C#N)NC1(O)C1CC1 (configuration not stated),50.8% (active)
5,CN(C)c1ccc(/C(=N\O)c2ccccc2)cc1,5.9%
6,O=C(O)c1cc(Cl)c(Cl)cc1C(=O)Nc1cccc2cccnc12,46%
7,COc1cccc(C(=O)Oc2c(CN3CCOCC3)cc(Cl)c3cccnc23)c1,24%
8,O=C(Oc1ccc(-c2cnc3ccccc3n2)cc1)c1ccco1,15.4%
9,CCOC(=O)c1cnc(SC2CCc3ccccc3C2=O)nc1N (configuration not stated),53% (active)
10,CC1=CC(=O)C=C(C)C1=NOc1ccc([N+](=O)[O-])cc1,53.2% (active)
11,Cc1cc2cc(C=O)c(Cl)nc2cc1C,58.2% (active)
12,Cc1ccc(NC(=O)CN2CCN(CCN=CC3=C(O)CC(C)(C)CC3=O)CC2)cc1,-3.9%
13,O=C(Cc1ccc(Cl)cc1)Nc1cccc(S(=O)(=O)Nc2ccccc2F)c1,10.4%
14,COc1ccc(-c2c(C)nn3c(N4CCC(C(=O)NCCN(C)C)CC4)cc(C)nc23)cc1OC,5.7%
15,O=C1C=C(Nc2cccc(O)c2)CC(c2ccco2)C1 (configuration not stated),12%
16,O=C(O/N=C1\CCCc2ccccc21)c1cccc(Cl)c1,7.1%
17,COc1ccc(N=Cc2cc(Cc3ccccc3Cl)cc([N+](=O)[O-])c2O)cc1OC,54.9% (active)
18,O=C(O)c1ccc(NC2=C/C(=N/S(=O)(=O)c3ccccc3)c3ccccc3C2=O)cc1,-34.1%
19,O=C(O)C1CCCN1c1ncccc1[N+](=O)[O-] (configuration not stated),50.8% (active)
20,CCC1(C)COC2(OC1)C(=O)Nc1ccccc12 (configuration not stated),8.2%
21,Cn1c(Cc2ccccc2)nnc1SCC(=O)N1CCOCC1,-5.3%

row,Compound,inhibition
1,CCOc1cc(NC(=S)NCCOC)c(OCC)cc1NC(=O)c1ccco1,22.6%
2,Cc1ccc2c(c1C)OC(=O)CC2(C)C,-5.5%
3,COc1cc(C(=O)NCC(C)C)cc(OC)c1OC,-10.5%
4,CC1CC2(CCCCC2)Nc2c1ccc1ccccc21 (configuration not stated),-36.7%
5,Cc1[nH]c2ccccc2c1/C=C/C(=O)c1ccccc1,3.9%
6,O=C(C/C=N/OCc1ccc(Cl)cc1)c1cnc(-c2ccccc2)s1,13.5%
7,CCOc1ccc2noc3c2c1C(=O)c1ccccc1-3,19%
8,CCCC1(C)NC(=O)c2ccccc2O1 (configuration not stated),7.5%
9,Oc1[nH]c2ccccc2c1C=Nc1ccc2c(c1)OCO2,8.6%
10,COc1ccc(/C=N\n2nnc3ccccc32)cc1,-4.2%
11,Cc1cccc(NC(=O)Cn2nnc(-c3ccc(CN4CCCC4)cc3)n2)c1C,0.5%
12,Cn1nc(-c2ccc(C(=O)O)cc2)c2ccccc2c1=O,-4.7%
13,NC(=O)C1CCN(C(=O)C2CCN(S(=O)(=O)c3ccccc3)CC2)CC1,5%
14,C=CCn1c(SCC(=O)NC(=O)NC)nnc1C1CCCCC1,-11.2%
15,Cn1c(CN2CCOCC2)c(C#N)c2ccccc21,3%
16,COc1ccccc1C(=O)OCC(=O)Nc1ccc(Cl)cn1,6.1%
17,N#CC1=C(N)Oc2cc3ccccc3cc2C1c1cccs1 (configuration not stated),7.9%
18,CCCC12CN3CCN(CC(C3)/C1=N\NC(=O)c1ccccc1Cl)C2,-11.2%
19,CC(=O)N1CCN=C1SCc1ccc(C)cc1,5.8%
20,CCCCc1nnc(NC(=O)C(C)Sc2nc(N)cc(=O)[nH]2)s1 (configuration not stated),0.4%
